Sampled rows, rich in hits. Any-hit rate of the full collection: about 6.9%.
Giardia kill: Small Molecules that selectively kill Giardia lamblia: qHTS; Giardia lamblia trophozoite viability; AID 540267, 2011; hit rate 0.15% among 340,000; activity change, % at 7.66 µM, hits read low; in the data active = activity change below about -80%; inconclusive = between about -30% and that limit;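 also: parasites exposed to compound for two days anaerobically before the ATP read; % is scaled to controls: 0 for no effect and ±100 for the full control effect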
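Trophozoites 100 cells/well + cpd; 48 hrs, 37 deg C, anaerobic. ATPLite 1-Step added, 15-30 min RT, luminescence read (ATP-based viability).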
SW480 rereplic: A quantitative high throughput screen for small molecules that induce DNA re-replication in SW480 colon adenocarcinoma cells. SW480 DNA re-replication, Hoechst DNA content imaging, 48 h. Potency, µM (doses to about 46.1 µM), inactives show at the top dose re-replication activation, usual class: activators. hit rate 1.8% among 340,000. AID 624297, 2012; also: potency is read from the fitted curve at half-maximal effect; % of control where 0% means no effect; nearly all actives have a fitted effect of over 55% in size
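Treated cells incubate 48 hr (37 C, 5% CO2), are stained 40 min with Hoechst, and nuclear fluorescence is enumerated; a rise in nuclei with high DNA signal marks re-replication.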
MCF10A rereplic: A quantitative high throughput screen for small molecules that induce DNA re-replication in MCF 10a normal breast cells. MCF 10A DNA re-replication, Hoechst nuclear intensity, 48 h. Potency, µM (top dose mostly 46.1 µM), without a hit: at the top dose activity, positive = re-replication, hits mostly activators. hit rate 2.9% among 350,000. AID 624296, 2012; also: potency is read from the fitted curve at half-maximal effect; % of control where 0% means no effect; nearly all actives have a fitted effect of over 50% in size
IL1B secr inh: qHTS for Inhibitors of Inflammasome Signaling: IL-1-beta AlphaLISA Primary Screen. hit rate 4.7% among 360,000. activity change, % at 57.5 µM. THP-1 LPS/ATP IL-1B secretion, AlphaLISA, 16 h; active compounds read low. AID 743279, 2014; in the data active = activity change below about -50%; inconclusive = mostly about -30% to -49%; also: % is scaled to controls: 0 for no effect and ±100 for the full control effect
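THP-1 cells pretreated 1 hr with compounds (up to 57.5 uM final), then stimulated with LPS (250 ng/mL final) plus ATP (1.25 mM final); secreted IL-1B measured by AlphaLISA after 16 hr, decreased signal indicating inhibition.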
Vif-APOBEC3G blk: qHTS for Inhibitors of Vif-A3G Interactions: qHTS; HeLa A3G-eYFP + Vif (tagged APOBEC3G with the HIV-1 protein that degrades it), YFP fluorescence, overnight; Potency, µM (titrated, usually from 46.1 µM), inactives show at the top dose activity, negative = active, most hits filed as inhibitors; hit rate 0.076% among 410,000; AID 602310, 2012; also: potency is read from the fitted curve at half-maximal effect; % is scaled to controls: 0 for no effect and ±100 for the full control effect; nearly all actives have a fitted effect of over 60% in size
Target sequence (Q9HC16 whole entry, looked up): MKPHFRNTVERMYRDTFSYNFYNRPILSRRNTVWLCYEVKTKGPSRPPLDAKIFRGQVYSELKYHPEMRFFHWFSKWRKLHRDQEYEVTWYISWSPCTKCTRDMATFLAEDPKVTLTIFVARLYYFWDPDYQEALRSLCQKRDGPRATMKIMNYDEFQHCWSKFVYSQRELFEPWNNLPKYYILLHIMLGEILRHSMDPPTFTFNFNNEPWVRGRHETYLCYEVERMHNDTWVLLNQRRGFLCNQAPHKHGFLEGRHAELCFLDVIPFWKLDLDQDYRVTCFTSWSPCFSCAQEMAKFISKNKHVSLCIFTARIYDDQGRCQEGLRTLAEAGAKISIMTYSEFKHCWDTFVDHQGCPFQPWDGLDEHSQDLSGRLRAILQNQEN
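Read-out is eYFP fluorescence (Ex 488/Em 500-530) from Vif-expressing HeLa A3G-eYFP cells; more signal means A3G escaped Vif-mediated degradation. Cells plated overnight, compound pinned in, incubated overnight at 37 deg C.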
Vif-A3F inh: qHTS for Inhibitors of Vif-A3F Interactions: qHTS | hit rate 0.2% among 390,000 | HeLa A3F-eYFP + Vif (tagged APOBEC3F with the HIV-1 protein that degrades it), YFP fluorescence increase | Potency, µM (top dose mostly 46.1 µM), inactives show at the highest dose activity, negative = active; also: potency is read from the fitted curve at half-maximal effect; % of control where 0% means no effect; nearly all actives have a fitted effect of over 65% in size
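HeLa cells stably expressing A3F-eYFP plus Vif, plated and incubated overnight at 37 deg C, then exposed to compounds overnight at 37 deg C. Blocked degradation read as raised yellow fluorescence (Ex 488/Em 500-530).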
* marks the source's active call; other numbers are inactive results; ? = inconclusive; nt = not tested or not shown. Unless noted, calls follow the shape of the dose curve; as a rule, active = well fitted curve in the direction sought with a large enough effect; inconclusive = small, poorly fitted or top-dose-only effect, or another doubt; inactive = no such curve, though single readings can be large; an effect the other way counts as inactive or inconclusive.

SMILES	Giardia kill	SW480 rereplic	MCF10A rereplic	IL1B secr inh	Vif-APOBEC3G blk	Vif-A3F inh
CCOC(=O)c1ccc(N2C(=O)c3[nH]nc(-c4ccc(C)cc4)c3C2c2cccc(F)c2)cc1 (centres undefined)	nt	nt	nt	nt	-4.9%	-16.3%
Cc1ccc2c(c1)nnn2C1CCN(S(=O)(=O)c2ccc(C(=O)N3C(C)CCCC3C)cc2)CC1 (centres undefined)	-10.5	13.3%	?	-67.5*	1.9%	1.7%
COc1ccc(CNC(=O)c2ccc(CS(=O)Cc3ccccc3Cl)o2)cc1 (centres undefined)	nt	nt	nt	nt	-5.3%	12.8%
O=Cc1ccc(N2CCCC2)c([N+](=O)[O-])c1	-2.7	-6.4%	0.7%	-0.4	0.5%	?
COc1ccc(CCNc2ncnc3c2oc2ccccc23)cc1OC	-0.7	-4.4%	5.0%	-90.0*	-10.9%	-2.9%
C[C@@H]1CN([C@H](C)CO)C(=O)c2cc(NC(=O)Nc3ccc(F)cc3)ccc2O[C@H]1CN(C)C(=O)Nc1ccc(C(F)(F)F)cc1	7.2	6.9%	-4.7%	-71.7*	-1.5%	-1.5%
Cc1ccc(N(Cc2ccccc2)C(=O)c2cccc(F)c2)cc1	-4.3	7.4%	0.4%	-61.2*	-6.3%	4.4%
Cc1ccc2nc(-c3ccc(NC(=O)COC(=O)c4ccc(Br)o4)cc3)sc2c1	?	?	1.7%	28.1	?	-27.6%
O=C(N/N=C/C(Cl)=C/c1ccccc1)c1ccncc1	-11.6	?	?	-91.8*	?	?
CC1(C)C2CCC1(C)C(OC(=O)CNc1ccccc1)C2 (centres undefined)	-11.9	-4.5%	14.2%	25.4	-5.4%	-17.6%
COCCCn1c(C(=O)NCCN2CCOCC2)cc2c(=O)n3ccccc3nc21	-0.2	-6.2%	14.2%	0.0	1.2%	2.2%
CSc1nnc(NC(=O)c2nc(S(=O)(=O)Cc3ccccc3F)ncc2Cl)s1	-8.4	?	?	-101.3*	-19.2%	5.0%
CC1CCN(S(=O)(=O)c2cnc(Cl)c(Br)c2)CC1	-28.2	-5.7%	?	-64.5*	-1.3%	0.3%
O=C(NCC(c1ccco1)N1CCCCC1)c1cccc(NS(=O)(=O)c2ccc(Br)cc2)c1 (centres undefined)	0.2	3.9%	18.4µM*	?	-3.9%	-7.4%
COCCNC(=S)N/N=C(\C)c1ccc(C)c([N+](=O)[O-])c1	11.6	-1.3%	-9.8%	-65.2*	1.7%	1.4%
Cc1cc(C)cc(NC(=O)c2cccc(N3CCCS3(=O)=O)c2)c1	nt	nt	nt	nt	-23.0%	-9.4%
Brc1ccc(OCc2ccccc2)c(CNCc2ccncc2)c1	-4.8	?	?	-59.0*	-12.0%	-12.5%
CCN(C(=O)c1cnc(N2CCN(c3ncccn3)CC2)c2ccccc12)c1cccc(Cl)c1	-12.4	?	?	-64.9*	2.5%	5.3%
CN(C(=O)Cn1cc(S(=O)(=O)N2CCN(c3ccccc3F)CC2)c2ccccc2c1=O)c1ccc(Cl)cc1	nt	nt	nt	nt	0.2%	-1.8%
CC(=O)c1c(C)oc2c1C(=O)c1ccccc1C2=O	?	7.31µM*	22.1%	35.2	-15.0%	3.7%
O=C1CC2(CCN(C(=O)c3ccc([N+](=O)[O-])cc3)CC2)Oc2ccccc21	-17.7	-62.9%	?	-1.3	0.5%	-6.5%
CC(Oc1ccccc1)C(=O)Nc1nc2c(s1)C(=O)CC(C)(C)C2 (centres undefined)	-4.9	-6.7%	17.5%	-11.0	-8.0%	-1.7%
Cc1ccc(-n2c(C)cc(/C=C3/SC(=O)N(CC(=O)N4CCOCC4)C3=O)c2C)nc1	-10.0	18.4µM*	1.9%	13.9	-2.4%	-2.8%
O=c1cc(CSc2n[nH]c(-c3ccccc3)n2)[nH]c2ccccc12	nt	nt	nt	nt	-4.0%	-3.4%
COc1ccc(CCNC(=O)CCc2c(C)c3cc4c(C)c(C)oc4cc3oc2=O)cc1OC	nt	nt	nt	nt	4.3%	-15.0%
C=C1CC2C3CC[C@@]4(OCOC45COCO5)[C@@]3(C)C(O)CC2[C@@]2(C)CCC(=O)C=C12 (some centres undefined)	8.3	?	5.17µM*	-100.6*	-25.4%	-10.8%
CCc1ccccc1NC(=O)CSc1nc2c(c(=O)[nH]1)CN(Cc1ccccc1OC)CC2	nt	nt	nt	nt	-11.0%	1.0%
CCCCCCCCNC(=O)c1cnccn1	11.1	?	5.2%	11.8	1.7%	-14.4%
